Test results published in PubChem BioAssay (NCATS).
Results filed as inconclusive are left out. Calls of active or inactive are those of the source. The call rests on the fitted dose curve; in most records, active means well fitted curve in the direction sought with a large enough effect; inconclusive means small, poorly fitted or top-dose-only effect, or another doubt; inactive means no such curve, though single readings can be large; an effect the other way counts as inactive or inconclusive.

What was measured:
3D7 = assay: qHTS profiling for inhibitors of Plasmodium falciparum proliferation (AID 504749); further: nearly all actives have a fitted effect of over 60% in size; settings: P. falciparum in erythrocytes, SYBR Green DNA, 72 h; series mostly up to 12.8 µM
Outline: (§1)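 Quantitative HTS: compounds pinned into medium, infected erythrocytes added (0.3% parasitemia, 2.5% hematocrit), 72 h culture at 37 C under 5% CO2. Saponin/Triton lysis with SYBR Green I, overnight RT, then fluorescence read.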

7G8 = assay: as above; settings: P. falciparum in erythrocytes, SYBR Green DNA, 72 h; series mostly up to 12.8 µM
Outline: as §1

AA1029 = assay: as above; settings: P. falciparum in erythrocytes, SYBR Green DNA, 72 h; series mostly up to 12.8 µM
Outline: as §1

C2A = assay: as above; settings: P. falciparum in erythrocytes, SYBR Green DNA, 72 h; series mostly up to 12.8 µM
Outline: as §1

CP203 = assay: as above; settings: P. falciparum in erythrocytes, SYBR Green DNA, 72 h; series mostly up to 12.8 µM
Outline: as §1

CP211 = assay: as above; settings: P. falciparum in erythrocytes, SYBR Green DNA, 72 h; series mostly up to 12.8 µM
Outline: as §1

CP252 = assay: as above; settings: P. falciparum in erythrocytes, SYBR Green DNA, 72 h; series mostly up to 12.8 µM
Outline: as §1

CP268 = assay: as above; settings: P. falciparum in erythrocytes, SYBR Green DNA, 72 h; series mostly up to 12.8 µM
Outline: as §1

CP286 = assay: as above; settings: P. falciparum in erythrocytes, SYBR Green DNA, 72 h; series mostly up to 12.8 µM
Outline: as §1

CP291 = assay: as above; settings: P. falciparum in erythrocytes, SYBR Green DNA, 72 h; series mostly up to 12.8 µM
Outline: as §1

CP315 = assay: as above; settings: P. falciparum in erythrocytes, SYBR Green DNA, 72 h; series mostly up to 12.8 µM
Outline: as §1

DFO2036 = assay: as above; settings: P. falciparum in erythrocytes, SYBR Green DNA, 72 h; series mostly up to 12.8 µM
Outline: as §1

ECU = assay: as above; settings: P. falciparum in erythrocytes, SYBR Green DNA, 72 h; series mostly up to 12.8 µM
Outline: as §1

GB4 = assay: as above; settings: P. falciparum in erythrocytes, SYBR Green DNA, 72 h; series mostly up to 12.8 µM
Outline: as §1

HB3 = assay: as above; settings: P. falciparum in erythrocytes, SYBR Green DNA, 72 h; series mostly up to 12.8 µM
Outline: as §1

ICS = assay: as above; settings: P. falciparum in erythrocytes, SYBR Green DNA, 72 h; series mostly up to 12.8 µM
Outline: as §1

P93_24 = assay: as above; settings: P. falciparum in erythrocytes, SYBR Green DNA, 72 h; series mostly up to 12.8 µM
Outline: as §1

PAD = assay: as above; settings: P. falciparum in erythrocytes, SYBR Green DNA, 72 h; series mostly up to 12.8 µM
Outline: as §1

TAB165 = assay: as above; settings: P. falciparum in erythrocytes, SYBR Green DNA, 72 h; series mostly up to 12.8 µM
Outline: as §1

[1] = target: Cytochrome P450 3A4 (Homo sapiens) (UniProt P08684); assay: qHTS Assay for Inhibitors and Substrates of Cytochrome P450 3A4 (AID 884); further: nearly all actives have a fitted effect of over 50% in size
Outline: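 Luminescent readout of luciferin produced by CYP3A4 (20 nM) dealkylation of Luciferin-PPXE, 25 uM (its KM). NADPH-driven reaction ran 60 min at RT after 10 min compound preincubation; data scaled to 57 uM ketoconazole as 100% inhibition.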

Measured: Potency

Sequence of Cytochrome P450 3A4 (Homo sapiens) (P08684 whole entry, looked up): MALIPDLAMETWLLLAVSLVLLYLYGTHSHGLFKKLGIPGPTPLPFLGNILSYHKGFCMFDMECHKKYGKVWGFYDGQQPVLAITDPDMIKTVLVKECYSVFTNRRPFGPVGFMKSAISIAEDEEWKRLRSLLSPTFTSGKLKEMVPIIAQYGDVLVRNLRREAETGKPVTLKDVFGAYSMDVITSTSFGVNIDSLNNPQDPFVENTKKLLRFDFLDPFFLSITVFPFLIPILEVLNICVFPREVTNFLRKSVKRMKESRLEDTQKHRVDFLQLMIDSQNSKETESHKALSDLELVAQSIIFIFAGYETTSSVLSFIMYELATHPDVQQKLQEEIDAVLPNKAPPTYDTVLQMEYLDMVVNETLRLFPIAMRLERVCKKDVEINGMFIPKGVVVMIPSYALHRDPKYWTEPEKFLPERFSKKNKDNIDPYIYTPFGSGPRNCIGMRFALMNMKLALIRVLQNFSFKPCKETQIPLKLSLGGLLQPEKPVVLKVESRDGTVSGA

O=C(c1ccccc1)c1ccc2n1CC[C@H]2C(=O)O
inactive: 3D7 | 7G8 | AA1029 | C2A | CP203 | CP211 | CP252 | CP268 | CP286 | CP291 | CP315 | DFO2036 | ECU | GB4 | HB3 | ICS | P93_24 | PAD | TAB165

CC[C@]1(C)CC(=O)NC1=O
inactive: 3D7 | 7G8 | AA1029 | C2A | CP211 | CP252 | CP268 | CP286 | CP291 | CP315 | DFO2036 | ECU | GB4 | HB3 | ICS | P93_24 | PAD | TAB165

C[C@@H]1COc2c(N3CCN(C)CC3)c(F)cc3c(=O)c(C(=O)O)cn1c23
inactive: 3D7 | 7G8 | AA1029 | C2A | CP203 | CP211 | CP252 | CP268 | CP286 | CP291 | CP315 | DFO2036 | ECU | GB4 | HB3 | ICS | P93_24 | PAD | TAB165

CCn1cc(C(=O)O)c(=O)c2cc(F)c(N3CCN[C@@H](C)C3)c(F)c21
inactive: 3D7 | 7G8 | AA1029 | C2A | CP203 | CP211 | CP252 | CP315 | DFO2036 | ECU | GB4 | HB3 | ICS | P93_24 | PAD | TAB165

CC(C)NC[C@H](O)c1cc(O)cc(O)c1
inactive: 3D7 | 7G8 | AA1029 | C2A | CP203 | CP211 | CP252 | CP268 | CP286 | CP291 | CP315 | DFO2036 | ECU | GB4 | HB3 | ICS | P93_24 | PAD | TAB165

CC(=O)O[C@]1(C(C)=O)CC[C@@H]2[C@@H]3C=C(Cl)C4=CC(=O)[C@H]5C[C@@H]5[C@]4(C)[C@H]3CC[C@]21C
inactive: [1]

CN(C)CC[C@@H](c1ccccc1)c1ccccn1
inactive: [1]

CO/N=C(\C(=O)N[C@@H]1C(=O)N2C(C(=O)O)=C(COC(C)=O)CS[C@@H]12)c1csc(N)n1
inactive: 3D7 | 7G8 | AA1029 | C2A | CP203 | CP211 | CP252 | CP268 | CP286 | CP291 | CP315 | DFO2036 | ECU | GB4 | HB3 | ICS | P93_24 | PAD | TAB165

NC(=O)OC[C@H](O)COc1ccc(Cl)cc1
inactive: 3D7 | 7G8 | AA1029 | C2A | CP203 | CP211 | CP252 | CP268 | CP286 | CP291 | CP315 | DFO2036 | ECU | GB4 | HB3 | ICS | P93_24 | PAD | TAB165

C[n+]1ccccc1/C=N\O
inactive: 3D7 | 7G8 | AA1029 | C2A | CP203 | CP211 | CP252 | CP268 | CP286 | CP291 | CP315 | DFO2036 | ECU | GB4 | HB3 | ICS | P93_24 | PAD | TAB165

CC(=O)Nc1c(I)c(C(=O)N[C@H]2[C@@H](O)[C@H](O)[C@H](CO)O[C@@H]2O)c(I)c(N(C)C(C)=O)c1I
inactive: 3D7 | 7G8 | AA1029 | C2A | CP203 | CP211 | CP252 | CP268 | CP286 | CP291 | CP315 | DFO2036 | ECU | GB4 | HB3 | ICS | P93_24 | PAD | TAB165

CCN[C@@H]1C[C@H](C)S(=O)(=O)c2sc(S(N)(=O)=O)cc21
inactive: 3D7 | 7G8 | AA1029 | C2A | CP203 | CP211 | CP252 | CP268 | CP286 | CP291 | CP315 | DFO2036 | ECU | GB4 | HB3 | ICS | P93_24 | PAD | TAB165
